From the supplement of paper PMC6992640
± gives the standard deviation of the averaged measurements.

Columns and labels:
Assay in all cases: cell viability (% of vehicle); higher = less cytotoxic
Conditions in all cases: 10 µM; 72 h
HCI01 = test system: HCI01 (cells of a triple-negative basal-like breast cancer xenograft)
HCI03 = test system: HCI03 (cells of an ER-positive luminal breast cancer xenograft)
HCI09 = test system: HCI09 (cells of a triple-negative luminal androgen receptor type breast cancer xenograft)
HCI11 = test system: HCI11 (cells of an ER-positive luminal breast cancer xenograft)
HCI13 = test system: HCI13 (cells of an ER-positive luminal breast cancer xenograft)
HCI16 = test system: HCI16 (cells of a triple-negative basal-like breast cancer xenograft)
UCD52 = test system: UCD52 (cells of a triple-negative basal-like breast cancer xenograft)
WHIM2 = test system: WHIM2 (cells of a triple-negative basal-like breast cancer xenograft)
WHIM30 = test system: WHIM30 (cells of a triple-negative basal-like breast cancer xenograft)
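Further: PDX cells carrying CMV promoter-driven luciferase, viability read as total photon flux per second by IVIS imaging following D-luciferin, vehicle control 0.1% DMSO.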

## CC(C)(Oc1ccc(CCNC(=O)c2ccc(Cl)cc2)cc1)C(=O)O [Bezafibrate]
HCI01
  cell viability: 108.4 ± 0.24
HCI03
  cell viability: 101
HCI09
  cell viability: 95.5 ± 17
HCI11
  cell viability: 104
HCI13
  cell viability: 97.3 ± 2.6
HCI16
  cell viability: 123
UCD52
  cell viability: 101 ± 8.8
WHIM2
  cell viability: 112 ± 14
WHIM30
  cell viability: 113 ± 6.7

## CN(N=O)C(=O)NC1C(O)OC(CO)C(O)C1O (stereo unspecified) [Streptozocin]
HCI01
  cell viability: 105 ± 4.3
HCI03
  cell viability: 123
HCI09
  cell viability: 104 ± 6.3
HCI11
  cell viability: 99.5
HCI13
  cell viability: 89.38 ± 0.52
HCI16
  cell viability: 113
UCD52
  cell viability: 83.17 ± 0.58
WHIM2
  cell viability: 85 ± 16
WHIM30
  cell viability: 123.9 ± 1.1

## COc1cnc(NS(=O)(=O)c2ccc(N)cc2)nc1 [Sulfameter]
HCI01
  cell viability: 97.7 ± 24
HCI03
  cell viability: 142
HCI09
  cell viability: 86.1 ± 1.6
HCI11
  cell viability: 83
HCI13
  cell viability: 93.22 ± 0.58
HCI16
  cell viability: 113
UCD52
  cell viability: 80.9 ± 21
WHIM2
  cell viability: 92.2 ± 18
WHIM30
  cell viability: 95.13 ± 0.27

## CN1CCN(C2=Nc3ccccc3Oc3ccc(Cl)cc32)CC1.O=C(O)CCC(=O)O [Loxapine Succinate]
HCI01
  cell viability: 117 ± 40
HCI03
  cell viability: 88.4
HCI09
  cell viability: 84.5 ± 17
HCI11
  cell viability: 84.4
HCI13
  cell viability: 64.9 ± 5.7
HCI16
  cell viability: 138
UCD52
  cell viability: 108 ± 6.8
WHIM2
  cell viability: 104 ± 24
WHIM30
  cell viability: 103 ± 6

## COCCCOc1cc(CC(CC(N)C(O)CC(C(=O)NCC(C)(C)C(N)=O)C(C)C)C(C)C)ccc1OC.COCCCOc1cc(CC(CC(N)C(O)CC(C(=O)NCC(C)(C)C(N)=O)C(C)C)C(C)C)ccc1OC.O=C(O)C=CC(=O)O (stereo unspecified) [Aliskiren Hemifumarate]
HCI01
  cell viability: 117 ± 11
HCI03
  cell viability: 157
HCI09
  cell viability: 107 ± 8.5
HCI11
  cell viability: 97.2
HCI13
  cell viability: 107 ± 2.1
HCI16
  cell viability: 148
UCD52
  cell viability: 108 ± 13
WHIM2
  cell viability: 123 ± 14
WHIM30
  cell viability: 140 ± 14

## COc1nc(C)cnc1NS(=O)(=O)c1cccnc1-c1ccc(-c2nnco2)cc1 [Zibotentan (ZD4054)]
HCI01
  cell viability: 122 ± 15
HCI03
  cell viability: 116
HCI09
  cell viability: 105 ± 9.6
HCI11
  cell viability: 117
HCI13
  cell viability: 125 ± 12
HCI16
  cell viability: 125
UCD52
  cell viability: 97.9 ± 1.1
WHIM2
  cell viability: 85.7 ± 3.5
WHIM30
  cell viability: 139 ± 6.9

## C[C@H]1COc2c(N3CCN(C)CC3)c(F)cc3c(=O)c(C(=O)O)cn1c23 [Levofloxacin]
HCI01
  cell viability: 102 ± 26
HCI03
  cell viability: 109
HCI09
  cell viability: 88 ± 17
HCI11
  cell viability: 89.6
HCI13
  cell viability: 124 ± 50
HCI16
  cell viability: 123
UCD52
  cell viability: 88.7 ± 1.4
WHIM2
  cell viability: 104 ± 12
WHIM30
  cell viability: 132 ± 2.4

## Nc1nc(=O)c2c([nH]1)NCC(CNc1ccc(C(=O)NC(CCC(=O)[O-])C(=O)[O-])cc1)N2C=O.O.O.O.O.O.[Ca+2] (stereo unspecified) [Leucovorin Calcium]
HCI01
  cell viability: 104 ± 22
HCI03
  cell viability: 102
HCI09
  cell viability: 131 ± 55
HCI11
  cell viability: 83.9
HCI13
  cell viability: 108 ± 13
HCI16
  cell viability: 127
UCD52
  cell viability: 122 ± 2.5
WHIM2
  cell viability: 67.9 ± 22
WHIM30
  cell viability: 156 ± 29

## CC(C)(C)NC(=O)NC(C(=O)N1CC2C(C1C(=O)NC(CC1CCC1)C(=O)C(N)=O)C2(C)C)C(C)(C)C (stereo unspecified) [Boceprevir]
HCI01
  cell viability: 100 ± 19
HCI03
  cell viability: 83.8
HCI09
  cell viability: 87.2 ± 6.2
HCI11
  cell viability: 101
HCI13
  cell viability: 72.5 ± 1.2
HCI16
  cell viability: 65.1
UCD52
  cell viability: 80.1 ± 16
WHIM2
  cell viability: 80.7 ± 15
WHIM30
  cell viability: 85.1 ± 8.9

## Cc1ccc(Nc2nccc(N(C)c3ccc4c(C)n(C)nc4c3)n2)cc1S(N)(=O)=O.Cl
HCI01
  cell viability: 166 ± 30
HCI03
  cell viability: 77.2
HCI09
  cell viability: 61.1 ± 13
HCI11
  cell viability: 85.4
HCI13
  cell viability: 110 ± 6.2
HCI16
  cell viability: 92
UCD52
  cell viability: 90.5 ± 2.9
WHIM2
  cell viability: 152 ± 5.7
WHIM30
  cell viability: 144 ± 6

## CCC(C)(C)c1ccc(CC(C)CN2CC(C)OC(C)C2)cc1.Cl (stereo unspecified) [Amorolfine HCl]
HCI01
  cell viability: 66.7 ± 39
HCI03
  cell viability: 129
HCI09
  cell viability: 88.4 ± 9.1
HCI11
  cell viability: 83.8
HCI13
  cell viability: 119 ± 36
HCI16
  cell viability: 119
UCD52
  cell viability: 58.3 ± 5.5
WHIM2
  cell viability: 64.5 ± 32
WHIM30
  cell viability: 166 ± 9.2

## CC(O)C1C(=O)N2C(C(=O)O)=C(SC3CNC(C(=O)N(C)C)C3)C(C)C12.O.O.O (stereo unspecified) [Meropenem trihydrate]
HCI01
  cell viability: 104 ± 8.7
HCI03
  cell viability: 81.8
HCI09
  cell viability: 127 ± 32
HCI11
  cell viability: 92.4
HCI13
  cell viability: 95 ± 0.96
HCI16
  cell viability: 96.2
UCD52
  cell viability: 89.6 ± 5.1
WHIM2
  cell viability: 99.4 ± 7.5
WHIM30
  cell viability: 78.309 ± 0.071

## Cc1ccc(C2OC(CO)C(O)C(O)C2O)cc1Cc1ccc(-c2ccc(F)cc2)s1 (stereo unspecified) [Canagliflozin]
HCI01
  cell viability: 114 ± 6.5
HCI03
  cell viability: 150
HCI09
  cell viability: 55.8 ± 27
HCI11
  cell viability: 108
HCI13
  cell viability: 77.3 ± 21
HCI16
  cell viability: 124
UCD52
  cell viability: 76 ± 9.2
WHIM2
  cell viability: 65.5 ± 51
WHIM30
  cell viability: 110 ± 5.9

## CNCC(O)C(O)C(O)C(O)CO (stereo unspecified) [Meglumine]
HCI01
  cell viability: 80.2 ± 19
HCI03
  cell viability: 93.4
HCI09
  cell viability: 97.6 ± 1.5
HCI11
  cell viability: 74.4
HCI13
  cell viability: 142 ± 11
HCI16
  cell viability: 110
UCD52
  cell viability: 78.3 ± 1.6
WHIM2
  cell viability: 85.9 ± 25
WHIM30
  cell viability: 133 ± 5.2

## CS(=O)(=O)O.Cc1ccc(NC(=O)c2ccc(CN3CCN(C)CC3)cc2)cc1Nc1nccc(-c2cccnc2)n1 [Imatinib Mesylate (STI571)]
HCI01
  cell viability: 157 ± 24
HCI03
  cell viability: 86.7
HCI09
  cell viability: 67.7 ± 12
HCI11
  cell viability: 69.7
HCI13
  cell viability: 91.3 ± 11
HCI16
  cell viability: 99
UCD52
  cell viability: 67.8 ± 1.8
WHIM2
  cell viability: 88.9 ± 6.2
WHIM30
  cell viability: 114 ± 18

## CCN(CC)CCOC(=O)C(c1ccccc1)c1ccccc1.Cl [Adiphenine HCl]
HCI01
  cell viability: 93.1 ± 17
HCI03
  cell viability: 129
HCI09
  cell viability: 99.2 ± 22
HCI11
  cell viability: 94.9
HCI13
  cell viability: 57.1 ± 3.2
HCI16
  cell viability: 110
UCD52
  cell viability: 92.2 ± 7.6
WHIM2
  cell viability: 92.4 ± 9.5
WHIM30
  cell viability: 117 ± 17

## CCN1CCN(c2cc3c(cc2F)c(=O)c(C(=O)O)cn3C2CC2)CC1 [Enrofloxacin]
HCI01
  cell viability: 105 ± 14
HCI03
  cell viability: 106
HCI09
  cell viability: 99.9 ± 18
HCI11
  cell viability: 91.8
HCI13
  cell viability: 121 ± 8.5
HCI16
  cell viability: 111
UCD52
  cell viability: 124 ± 5.2
WHIM2
  cell viability: 130 ± 18
WHIM30
  cell viability: 80.5 ± 6.2

## Cc1cc2c(cc1S(N)(=O)=O)S(=O)(=O)CCC2 [Meticrane]
HCI01
  cell viability: 109 ± 8.8
HCI03
  cell viability: 117
HCI09
  cell viability: 102 ± 6.3
HCI11
  cell viability: 89
HCI13
  cell viability: 103 ± 9.6
HCI16
  cell viability: 110
UCD52
  cell viability: 96.3 ± 10
WHIM2
  cell viability: 97 ± 7.5
WHIM30
  cell viability: 80.4 ± 2.8

## CC#CCn1c(N2CCCC(N)C2)nc2c1c(=O)n(Cc1nc(C)c3ccccc3n1)c(=O)n2C (stereo unspecified) [Linagliptin (BI-1356)]
HCI01
  cell viability: 160 ± 22
HCI03
  cell viability: 108
HCI09
  cell viability: 95.4 ± 7.2
HCI11
  cell viability: 142
HCI13
  cell viability: 105 ± 6.1
HCI16
  cell viability: 179
UCD52
  cell viability: 136 ± 2.3
WHIM2
  cell viability: 111 ± 1.3
WHIM30
  cell viability: 167 ± 7.3
